SMILES strings stand for the structures.

What all share (conditions): 0.5 µM; time after treatment 48 h; PC9 signalome
The test system of assay [1] is PC9. The assay is described as follows: AKT reporter activity score (signed KS statistic vs DMSO) (signed KS statistic (-1 to 1)); higher = stronger activation of the pathway reporter relative to DMSO.
Assay [2] relates to PC9. The assay is described as follows: RAR reporter activity score (signed KS statistic vs DMSO) (signed KS statistic (-1 to 1)); higher = stronger activation of the pathway reporter relative to DMSO.
For assay [3], the system named is PC9. The assay is described as follows: PKC reporter activity score (signed KS statistic vs DMSO) (signed KS statistic (-1 to 1)); higher = stronger activation of the pathway reporter relative to DMSO.
In assay [4] the test system is PC9. The assay is described as follows: PKA reporter activity score (signed KS statistic vs DMSO) (signed KS statistic (-1 to 1)); higher = stronger activation of the pathway reporter relative to DMSO.
In assay [5] the test system is PC9. The assay is described as follows: p38 reporter activity score (signed KS statistic vs DMSO) (signed KS statistic (-1 to 1)); higher = stronger activation of the pathway reporter relative to DMSO.
In assay [6] the test system is PC9. The assay is described as follows: HIF reporter activity score (signed KS statistic vs DMSO) (signed KS statistic (-1 to 1)); higher = stronger activation of the pathway reporter relative to DMSO.
For assay [7], the system named is PC9. The assay is described as follows: ERK reporter activity score (signed KS statistic vs DMSO) (signed KS statistic (-1 to 1)); higher = stronger activation of the pathway reporter relative to DMSO.
Assay [8] has as its system PC9. The assay is described as follows: JNK reporter activity score (signed KS statistic vs DMSO) (signed KS statistic (-1 to 1)); higher = stronger activation of the pathway reporter relative to DMSO.
Assay [9] relates to PC9. The assay is described as follows: WNT reporter activity score (signed KS statistic vs DMSO) (signed KS statistic (-1 to 1)); higher = stronger activation of the pathway reporter relative to DMSO.
Assay [10] has as its system PC9. The assay is described as follows: NFkB reporter activity score (signed KS statistic vs DMSO) (signed KS statistic (-1 to 1)); higher = stronger activation of the pathway reporter relative to DMSO.
For assay [11], the system named is PC9. The assay is described as follows: YAP/TAZ reporter activity score (signed KS statistic vs DMSO) (signed KS statistic (-1 to 1)); higher = stronger activation of the pathway reporter relative to DMSO.

Take `CC[C@@H]1/C=C/C=C/C[C@H](C)[C@H](O)[C@](C)(O)C(=O)[C@H](C)[C@@H](O)[C@H](C)C(=O)[C@H](C)[C@@H](O)[C@H](C)/C=C/C(=O)O[C@H]2[C@@H](C)[C@@H](CC1)O[C@@]1(CC[C@@H](C)[C@@H](C[C@H](C)O)O1)[C@@H]2C` [Oligomycin A]: in the assay on PC9 [1], the “AKT reporter activity score” value is -0.252. For the same compound, the “RAR reporter activity score” value in the assay on PC9 [2] is 0.0549. For the same compound, the “PKC reporter activity score” value in the assay on PC9 [3] is 0.0686. Besides, the “PKA reporter activity score” value with PC9 [4] was -0.0505. For the same compound, the “p38 reporter activity score” value in the assay on PC9 [5] is -0.305. Moreover, the “HIF reporter activity score” value in the assay with PC9 [6] amounted to 0.335. Besides, in the assay on PC9 [7], the “ERK reporter activity score” value stood at 0.114. Also, the “JNK reporter activity score” value in the assay on PC9 [8] is 0.0667. Also, the “WNT reporter activity score” value in the assay on PC9 [9] was found to be 0.138. The “NFkB reporter activity score” value with PC9 [10] came out at 0.0911. Besides, in the assay with PC9 [11], the “YAP/TAZ reporter activity score” value is 0.161.

Source of the values: the supplement of paper PMC9117331.
